Records with an inconclusive call do not appear. The source made the active and inactive calls. Calls come from the whole dose curve; as a rule, active = well fitted cell-killing curve with a large enough effect; inconclusive = small, poorly fitted or top-dose-only effect, or effect the other way; inactive = no such curve, though single readings can be large or run the other way.
Assay: Viability qHTS for spleen associated tyrosine kinase inhibitor (SYKi) naive MV4-11 cells (AID 1963823); note: nearly all actives have a fitted effect of over 40% in size
Conditions: MV4-11 AML viability, CellTiter-Glo luminescence, 72 h; series mostly up to 45 µM; viability (% of control): at the top concentration
Outline: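 CellTiter-Glo luminescence, 10 min room-temperature incubation, gave viability. Cells: naive MV4-11 (500/well), treated 72 hr at 37 C, 5% CO2.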
Potency is the fitted concentration of half-maximal effect.

| Compound | viability (% of control) | Potency |
| --- | --- | --- |
| C=C1CC23CC1CCC2C12OC(=O)C(C)(C(O)C(O)C1O)C2C3C(=O)O (centres undefined) | 74.8% (inactive) |  |
| C[C@@H]1O[C@@H](O[C@H]2[C@H](O[C@H]3[C@H](O)[C@@H](C(=O)O)O[C@@H](O[C@H]4CC[C@@]5(C)C(CC[C@]6(C)C5CC[C@]57OC[C@@]8(CCC(C)(C)CC85)[C@H](O)C[C@]76C)C4(C)C)[C@@H]3O[C@@H]3O[C@H](CO)[C@@H](O[C@@H]4OC[C@@H](O)[C@H](O)[C@H]4O)[C@H](O)[C@H]3O)O[C@H](CO)[C@H](O)[C@@H]2O)[C@H](O)[C@H](O)[C@H]1O (some centres undefined) | 77.6% [at 9.25 µM] (inactive) |  |
| C=C[C@H]1[C@H](O[C@@H]2O[C@H](CO)[C@@H](O)[C@H](O)[C@H]2O)OC=C(C(=O)OC)[C@H]1CCOC(=O)c1cc(O)c(O)c(O)c1 | 74.6% [at 17.3 µM] (inactive) |  |
| NS(=O)(=O)c1ccc(N=Nc2c(O)[nH]c3ccc(Br)cc23)cc1 |  | 0.13 µM (active) |
| C/C=C1\[C@H](O[C@@H]2O[C@H](CO)[C@@H](O)[C@H](O)[C@H]2O)OC=C(C(=O)O)[C@H]1CC(=O)OCCc1ccc(O)cc1 | 86.6% [at 17.3 µM] (inactive) |  |
| CC(C)C[C@@H](N)C(=O)N[C@H]1C(=O)N[C@@H](CC(N)=O)C(=O)N[C@H]2C(=O)N[C@H]3C(=O)N[C@H](C(=O)N[C@H](C(=O)O)c4cc(O)cc(O)c4-c4cc3ccc4O)[C@H](O)c3ccc(c(Cl)c3)Oc3cc2cc(c3O[C@@H]2O[C@H](CO)[C@@H](O)[C@H](O)[C@H]2O[C@H]2C[C@](C)(N)[C@H](O)[C@H](C)O2)Oc2ccc(cc2Cl)[C@H]1O | 89.5% [at 17.3 µM] (inactive) |  |
| CCC1C(=O)N(C)c2cnc(Nc3ccc(C(=O)NC4CCC(N5CCN(CC6CC6)CC5)CC4)cc3OC)nc2N1C(C)C (centres undefined) |  | 0.0259 µM (active) |
| CC(=O)NCCNc1cc(Cl)nn2c(-c3cccc(S(=O)(=O)N(C)C)c3)c(C)nc12 |  | 1.46 µM (active) |
| CNC(=O)[C@@H](c1ccccc1)N1CCc2cc(OC)c(OC)cc2[C@@H]1CCc1ccc(C(F)(F)F)cc1 |  | 20.6 µM (active) |
| CC(NC(=O)CC(=O)O)C(=O)Nc1ccccc1C(N)=O (centres undefined) | 73.9% (inactive) |  |
| COc1cc(C(CO)C(OC2OC(CO)C(O)C(O)C2O)c2ccc(O)c(OC)c2)ccc1O (centres undefined) | 67.3% [at 17.3 µM] (inactive) |  |
| C=C1[C@@H](OC(C)=O)CC[C@@]2(C)[C@@H](OC(C)=O)[C@H](OC(C)=O)C3=C(C)C[C@H](OC(=O)C(C)CC)[C@@H]([C@@H](OC(C)=O)[C@H]12)C3(C)C (some centres undefined) |  | 1.53 µM (active) |
| CC1CCC2C(C)(C)CC(C)(CO)C2(O)C1C(=O)O (centres undefined) | 62.2% (inactive) |  |
| O=C(O)/C=C/c1ccc(O)c(O[C@@H]2O[C@H](CO)[C@@H](O)[C@H](O)[C@H]2O)c1 | 85% (inactive) |  |
| Cc1cn(C2C[C@H](O)[C@@H](CO)O2)c(=O)[nH]c1=O (some centres undefined) | 92.7% (inactive) |  |
| CC1(C)C2CC(OC3OC(COC4OCC(O)(CO)C4O)C(O)C(O)C3O)C1(C)CC2O (centres undefined) | 57.7% [at 17.3 µM] (inactive) |  |
| C=C1[C@H]2[C@H](O[C@@H]3O[C@H](COC(=O)/C=C/c4cc(OC)c(O)c(OC)c4)[C@@H](O)[C@H](O)[C@H]3O)OC=C(C(=O)O)[C@H]2C[C@@H]1O | 77.1% [at 17.3 µM] (inactive) |  |
| CC(C)CC(=O)O[C@@H]1OC=C(CO[C@@H]2O[C@H](CO)[C@@H](O)[C@H](O)[C@H]2O)[C@H]2[C@@H]3O[C@H]3[C@@](O)(CO)[C@@H]12 | 88% [at 17.3 µM] (inactive) |  |
| CC1(C)CCC2(CC1)N[C@@H](C(=O)N[C@@H]1CC[C@@H](C(N)=O)OC1)[C@H](c1ccnc(Cl)c1F)[C@]21C(=O)Nc2cc(Cl)ccc21 |  | 16 µM (active) |
| CC(=O)O[C@H]1C[C@@]2(C)[C@@H](C[C@@H](O)[C@H]3[C@@]4(C)CC[C@@H](O)[C@@H](C)[C@@H]4CC[C@@]32C)/C1=C(\CCC=C(C)C)C(=O)O | 66.3% (inactive) |  |
| CC1(C)CC[C@]2(C(=O)O)CC[C@]3(C)C(=CCC4[C@@]5(C)CC[C@H](O[C@@H]6O[C@H](CO)[C@@H](O)[C@H](O)[C@H]6O[C@@H]6O[C@H](CO)[C@@H](O)[C@H](O)[C@H]6O)[C@@](C)(CO)C5CC[C@]43C)[C@@H]2C1 (some centres undefined) | 85.6% [at 17.3 µM] (inactive) |  |
| CC/C=C\CCO[C@@H]1O[C@H](CO[C@@H]2OC[C@H](O)[C@H](O)[C@H]2O)[C@@H](O)[C@H](O)[C@H]1O | 84.2% (inactive) |  |
| O=C1c2c(O[C@@H]3O[C@H](CO)[C@@H](O)[C@H](O)[C@H]3O)cc(O)cc2OC1(O)Cc1ccc(O)cc1 (some centres undefined) |  | 2 µM (active) |
| CN1C/C=C/CCOc2cccc(c2)-c2ccnc(n2)Nc2cccc(c2)C1 |  | 0.417 µM (active) |
